{
  "source": "PubChem BioAssay AID504848",
  "about": "(National Center for Advancing Translational Sciences (NCATS), 2011)",
  "note": "The campaign covered roughly 2,300 compounds. About 1,400 (61%) were called active. Roughly 29% stayed inconclusive and do not appear here. Calls come from the whole dose curve; as a rule, active = well fitted inhibition curve with a large enough effect; inconclusive = small, poorly fitted or top-dose-only effect, or effect the other way; inactive = no such curve, though single readings can be large or run the other way. The set was probably picked from earlier hits. The list shows a part of the results. Potency is the fitted concentration of half-maximal effect.",
  "data": [
    {"assay": "Confirmation screen for delayed death inhibitors of the malarial parasite plastid, 96 hour incubation; note: nearly all actives have a fitted effect of over 60% in size", "settings": "P. falciparum luciferase growth in erythrocytes; series mostly up to 28.7 µM", "how_it_was_run": "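Erythrocytes infected with luciferase-expressing P. falciparum (2% hematocrit, 0.1% parasitemia final) in RPMI 1640 with 0.5% Albumax, exposed to compounds 96 h at 37 C, 5% CO2. Growth inhibition read as decreased luciferase luminescence.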", "values": [
      {"molecule": "COC(=O)C1=C(C)N(CC2CC2)C(=NCc2cc(OC)c(OC)c(OC)c2)N[C@H]1c1ccccc1", "Potency": "11.2 µM (active)"},
      {"molecule": "CCOc1ccccc1C1N=C(c2ccc(OC)cc2)CC(c2ccccc2O)N1", "note": "(stereo not drawn)", "Potency": "12.6 µM (active)"},
      {"molecule": "CCCc1cc(NCc2ccccn2)n2nc(C)c(-c3ccccc3)c2n1", "Potency": "3.55 µM (active)"},
      {"molecule": "CN1CC2=Cc3ccccc3OC23Oc2ccccc2C=C3C1", "Potency": "3.16 µM (active)"},
      {"molecule": "Cc1cc(/C=C2/SC(=O)NC2=O)c(C)n1-c1ccc(N2CCOCC2)cc1", "Potency": "12.6 µM (active)"},
      {"molecule": "COc1cc2c(cc1OC)CN(CC(=O)Nc1ccc(S(=O)(=O)N3CCCC3)cc1)CC2", "Potency": "15.8 µM (active)"},
      {"molecule": "S=C(Nc1ccccc1Cl)N(Cc1ccccc1)Cc1cccnc1", "Potency": "11.2 µM (active)"},
      {"molecule": "COc1ccc(CCn2c(C(C)C)nc3c(c(=O)c4ccccc4n3C)c2=O)cc1", "Potency": "3.16 µM (active)"},
      {"molecule": "O=[N+]([O-])/C=C\\c1ccc(N2CCCC2)c(F)c1", "Potency": "inactive"},
      {"molecule": "O=C(c1ccc(Cl)cc1)C(Cn1cncn1)C(Sc1ccccc1)c1ccccc1", "note": "(stereo not drawn)", "Potency": "12.6 µM (active)"},
      {"molecule": "Cc1ccc(NC2CCCN(C(=O)CSc3ccncc3)C2)cc1C", "note": "(stereo not drawn)", "Potency": "12.6 µM (active)"},
      {"molecule": "Cc1ccc(-n2ncc3c2CC(C)(C)CC3NC(=O)c2c(C)noc2C)cc1", "note": "(stereo not drawn)", "Potency": "12.6 µM (active)"},
      {"molecule": "O=C(/C=C/c1ccccc1O)c1ccco1", "Potency": "inactive"},
      {"molecule": "CC(C)(C)n1ncc2c(=O)n(Cc3ccccc3Br)cnc21", "Potency": "12.6 µM (active)"},
      {"molecule": "CC(=O)c1cccc(Oc2cc(NN3CCCCC3)c([N+](=O)[O-])cc2[N+](=O)[O-])c1", "Potency": "11.2 µM (active)"},
      {"molecule": "COc1ccc(CCN2CCCn3c2nc2c3c(=O)n(Cc3ccccc3F)c(=O)n2C)cc1OC", "Potency": "2.24 µM (active)"},
      {"molecule": "COc1cc(-c2ccc(Nc3ccccc3C(=O)O)c(OC)c2)ccc1Nc1ccccc1C(=O)O", "Potency": "10 µM (active)"},
      {"molecule": "C=CCC1(O)C(=O)N2C(=C1C(=O)OCC)c1ccc3ccccc3c1CC2(C)C", "note": "(stereo not drawn)", "Potency": "10 µM (active)"},
      {"molecule": "COCCn1c(C)cc(C(=O)CSc2cc(C)c3ccc(OC)cc3n2)c1C", "Potency": "17.8 µM (active)"},
      {"molecule": "O=C1CS/C(=N/N=C\\c2ccn[nH]2)N1", "Potency": "10 µM (active)"},
      {"molecule": "C=C1c2c(Cl)ccc(O)c2C(O)=C2C(=O)[C@@]3(O)C(O)=C(C(N)=O)C(=O)[C@@H](N(C)C)[C@@H]3[C@@H](O)[C@H]12", "Potency": "2 µM (active)"},
      {"molecule": "Cn1c(=O)n(Cc2ccccc2)c(=O)c2c1nc1n2CCN1Cc1ccco1", "Potency": "7.94 µM (active)"},
      {"molecule": "O=C(NC1CCCCC1)c1ccc(CS(=O)Cc2ccccc2Cl)o1", "note": "(stereo not drawn)", "Potency": "12.6 µM (active)"},
      {"molecule": "Cc1ccc(S(=O)(=O)Nc2cc(=O)[nH]c(SCc3ccc(Cl)cc3)n2)cc1", "Potency": "11.2 µM (active)"},
      {"molecule": "CC[C@@H]1CC=C[C@H]2[C@H]1C(=O)N(Cc1ccccc1)[C@H]2c1ccoc1", "Potency": "7.08 µM (active)"},
      {"molecule": "N#C/C(=C\\c1ccc(-c2ccc(C(=O)O)cc2)o1)C(=O)Nc1ccc(F)cc1", "Potency": "10 µM (active)"},
      {"molecule": "Cc1c(C(=O)N2CCC(n3nccc3NC(=O)C3CC3)CC2)[nH]c2ccc(Cl)cc12", "Potency": "14.1 µM (active)"},
      {"molecule": "O=c1cc(CSc2ccc(Cl)cc2)nc(-c2ccccn2)[nH]1", "Potency": "3.16 µM (active)"},
      {"molecule": "COc1ccc(C)cc1NC(=O)C(Sc1nnc(Nc2cc(C)ccc2OC)s1)c1ccccc1", "note": "(stereo not drawn)", "Potency": "14.1 µM (active)"},
      {"molecule": "O=C(C#Cc1ccccc1)Nc1cccc(F)c1", "Potency": "1 µM (active)"},
      {"molecule": "CCOc1ccccc1NC(=O)NC1Cc2ccccc2C1", "Potency": "12.6 µM (active)"},
      {"molecule": "CNC(=S)N(CCc1c(C)[nH]c2ccc(C)cc12)Cc1cc(OC)c(OC)c(OC)c1", "Potency": "11.2 µM (active)"},
      {"molecule": "O=C(c1cccs1)N1CCCN(c2ncnc3scc(-c4ccccc4)c23)CC1", "Potency": "12.6 µM (active)"},
      {"molecule": "Cc1ccc(NC(=O)c2ccc(Nc3c([N+](=O)[O-])cc([N+](=O)[O-])cc3[N+](=O)[O-])cc2)cc1", "Potency": "2.24 µM (active)"},
      {"molecule": "COc1cccc(C(=O)/C=C/c2ccc(OCC#N)c(OC)c2)c1", "Potency": "3.98 µM (active)"},
      {"molecule": "Cc1ccc(C(=O)NCC(=O)NCCCc2ccccc2)s1", "Potency": "inactive"},
      {"molecule": "COc1cc(/C=C/C(=O)c2ccc(C)cc2)ccc1OCC#N", "Potency": "12.6 µM (active)"},
      {"molecule": "CC1=CC(C)(C)N2C(=O)C3(NCCc4c3[nH]c3ccccc43)c3cc(C)cc1c32", "note": "(stereo not drawn)", "Potency": "11.2 µM (active)"},
      {"molecule": "C#Cc1ccc(CN2CCN(CCCc3ccccc3)C(CCO)C2)cc1", "note": "(stereo not drawn)", "Potency": "7.08 µM (active)"},
      {"molecule": "NC(=O)C1CCN(c2nc(C3CC3)nc3c2nnn3Cc2ccccc2Cl)CC1", "Potency": "3.16 µM (active)"},
      {"molecule": "C=C1C(=O)O[C@@H]2C[C@@H](C)[C@@H]3C=CC(=O)[C@@]3(C)[C@@H](OC(C)=O)[C@H]12", "Potency": "1.41 µM (active)"},
      {"molecule": "Cc1c(C#N)c(NC(=O)CCl)n(Cc2ccccc2)c1C", "Potency": "4.47 µM (active)"},
      {"molecule": "Cc1cc(C(=O)OC(C)C(=O)Nc2nc(-c3ccccc3)cs2)c(C)o1", "note": "(stereo not drawn)", "Potency": "inactive"},
      {"molecule": "CCOc1ccccc1C(=O)NCC(=O)NCCc1ccc(S(N)(=O)=O)cc1", "Potency": "inactive"},
      {"molecule": "COc1ccc(CCNC(=O)C2CCN(S(=O)(=O)c3ccc(OC)c(OC)c3)CC2)cc1OC", "Potency": "12.6 µM (active)"},
      {"molecule": "Cc1c(-c2ccccc2)nc2ccccc2c1C(=O)Nc1ccncc1", "Potency": "0.178 µM (active)"},
      {"molecule": "CC(=O)N(C)C1=C(N2CCOCC2)C(=O)c2ccccc2C1=O", "Potency": "0.0355 µM (active)"},
      {"molecule": "CC(C)CC1NC(=S)N(Cc2ccccc2)C1=O", "note": "(stereo not drawn)", "Potency": "3.98 µM (active)"},
      {"molecule": "CCCCNC(=O)c1onc(CSc2ccc(Cl)cc2)c1C(=O)O", "Potency": "inactive"},
      {"molecule": "O=C(CCN1C(=O)/C(=C/c2ccccc2Cl)SC1=S)N1CCOCC1", "Potency": "10 µM (active)"},
      {"molecule": "CCc1ccc(C2c3[nH]c4ccccc4c3CCN2C(=O)c2cc(C)nn2C)cc1", "note": "(stereo not drawn)", "Potency": "3.55 µM (active)"},
      {"molecule": "CCOc1ccc(-c2c(C(=O)N/N=C/c3ccc(OC(C)C)cc3)nnn2-c2nonc2N)cc1", "Potency": "12.6 µM (active)"},
      {"molecule": "CC(C)NC(=O)c1onc(CSc2cccc3ccccc23)c1C(=O)O", "Potency": "inactive"},
      {"molecule": "COc1ccc(C2c3c(ncn(CCCN4CCOCC4)c3=N)Oc3ccc4ccccc4c32)cc1OC", "note": "(stereo not drawn)", "Potency": "2.24 µM (active)"},
      {"molecule": "NC(=S)Nn1c(-c2ccccc2)nc2ccccc2c1=O", "Potency": "inactive"},
      {"molecule": "CCOC(=O)c1ccc(Nc2nc(=O)c3cccnc3s2)cc1", "Potency": "inactive"},
      {"molecule": "CCC1CCCCN1CCCNC(=O)c1ccc(CS(=O)(=O)c2ccc(Br)cc2)o1", "note": "(stereo not drawn)", "Potency": "5.01 µM (active)"},
      {"molecule": "CC(C)(C)c1ccc(C(O)CCCN2CCC(C(O)(c3ccccc3)c3ccccc3)CC2)cc1", "note": "(stereo not drawn)", "Potency": "11.2 µM (active)"}
    ]}
  ]
}
